Consider 37 compounds from PubChem BioAssay (Tox21).

Inconclusive results are not listed. A call without a number means that no potency is given here. Calls of active or inactive are those of the source. The call rests on the fitted dose curve; in most records, active means well fitted curve in the direction sought with a large enough effect in the repeat runs; inconclusive means weak or mixed curves; inactive means no such curve, though single readings can be large; an effect the other way counts as inactive or inconclusive.

Estrogen receptor (Homo sapiens), sequence (P03372 whole entry, looked up): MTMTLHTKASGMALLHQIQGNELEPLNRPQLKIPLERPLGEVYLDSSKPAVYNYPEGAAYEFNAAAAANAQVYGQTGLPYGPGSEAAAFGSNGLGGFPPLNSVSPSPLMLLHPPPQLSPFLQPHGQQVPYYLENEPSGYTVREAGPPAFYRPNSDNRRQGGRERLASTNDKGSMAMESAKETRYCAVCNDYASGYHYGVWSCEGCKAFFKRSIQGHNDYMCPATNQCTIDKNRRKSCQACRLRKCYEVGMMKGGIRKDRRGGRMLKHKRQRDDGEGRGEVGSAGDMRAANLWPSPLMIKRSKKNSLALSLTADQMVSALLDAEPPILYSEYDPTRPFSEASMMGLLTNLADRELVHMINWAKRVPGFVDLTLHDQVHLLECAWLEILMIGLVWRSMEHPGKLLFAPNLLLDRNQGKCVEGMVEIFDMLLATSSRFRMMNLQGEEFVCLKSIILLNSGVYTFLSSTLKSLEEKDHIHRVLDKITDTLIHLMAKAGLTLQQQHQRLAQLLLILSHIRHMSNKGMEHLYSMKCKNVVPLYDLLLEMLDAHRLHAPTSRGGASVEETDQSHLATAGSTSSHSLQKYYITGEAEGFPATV

Test system in one assay: not listed separately
The assay can be described thus: qHTS assay to identify small molecule antagonists of the androgen receptor (AR) signaling pathway using the MDA cell line in the presence of 0.5 nM R1881 - cell viability counter screen (AID 1259242). Further: nearly all actives have a fitted effect of over 45% in size. To be noted: MDA-kb2 viability, CellTiter-Fluor protease fluorescence, 16 h; series mostly up to 92.4 µM. Summed up:
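Viability of MDA-kb2 cells was multiplexed with the luciferase AR readout; after 16 hr with compounds and R1881 at 0.5 nM final, CellTiter-Fluor fluorescence was recorded.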
(In general: Quantitative high-throughput screening tests each substance at several concentrations.)
In the case of `CC1CCCCC1NC(=O)Nc1ccccc1` (configuration not stated), the result was inactive. For `CCCSC(=O)N(CCC)CCC`, the outcome was inactive.

Turning to `CC1(C(=O)Nc2ccc(O)c(Cl)c2Cl)CCCCC1`, the outcome was inactive. On the same count and under the same terms, the value for `CCS(=O)(=O)CCSP(=O)(OC)OC` was “inactive”; that for `[As]#[In]` was “inactive”.

Turning to `O=C(CCN1CC1)OCC(CO)(COC(=O)CCN1CC1)COC(=O)CCN1CC1`, the result was inactive. As for `CC(CC(C#N)(c1ccccc1)c1ccccc1)N(C)C` (configuration not stated), the result was inactive. Same read-out and setting: the value for `Fc1ccc(C2(Cn3cncn3)OC2c2ccccc2Cl)cc1` (configuration not stated) was “inactive”. Still for that read-out and setting: the value for `COC(=O)COc1ccc(Cl)cc1Cl` was “inactive”; that for `CCCCC(=O)Cl` was “inactive”. The same measure, in the same setting: the value for `O=[N+]([O-])c1cccc(O)c1` was “inactive”.

On to `CCCCN(CCCCO)N=O`, for which the outcome was inactive. Same read-out and setting: next, `CCCCCCBr`: “inactive”. Regarding `CCCSP(=O)(OCC)Oc1ccc(Br)cc1Cl` (configuration not stated), the result was inactive. In the case of `O=C(Nc1ccccc1)N(Cc1ccc(Cl)cc1)C1CCCC1`, the outcome was inactive. On to `Cc1ccccc1CO[C@@H]1C[C@@]2(C(C)C)CC[C@]1(C)O2`, for which the result was inactive. On to `CCNc1nc(NC(C)C)nc(OC)n1`, for which the result was inactive.

`COC(C)(C)C`: the result was inactive. Regarding `CC(C)COP(=O)(OCC(C)C)OCC(C)C`, the outcome was inactive. Turning to `CNC(=O)Oc1cccc(C(C)C)c1`, the outcome was inactive. Still for that read-out and setting: next, `COc1cc(OC)nc(Sc2cccc(Cl)c2C(=O)O)n1`: “inactive”. On to `C[C@]1(O)CC[C@H]2[C@@H]3CCC4=CC(=O)CC[C@]4(C)[C@@]3(F)[C@@H](O)C[C@@]21C`, for which the outcome was inactive. Turning to `CCC#N`, the outcome was inactive. Still for that read-out and setting: next, `CC(C1CC1)C(O)(Cn1cncn1)c1ccc(Cl)cc1` (configuration not stated): “inactive”.

For the compound `CC1CCC(=O)O1` (configuration not stated), the result was inactive. On the same count and under the same terms, the value for `CC(C)[N+](=O)[O-]` was “inactive”.

On to `COc1cccc(C(=O)NN(C(=O)c2cc(C)cc(C)c2)C(C)(C)C)c1C`, for which the outcome was inactive. `CCOC(=O)NC(=S)Nc1ccccc1NC(=S)NC(=O)OCC`: the result was inactive. On to `COCC(=O)N(c1c(C)cccc1C)N1CCOC1=O`, for which the outcome was inactive. The same measure, in the same setting: the value for `CCOP(=S)(Oc1cnc(C(C)(C)C)nc1)OC(C)C` (configuration not stated) was “inactive”; that for `CCCCOC(=O)c1ccccc1N` was “inactive”.

Turning to `ClCC(Cl)Cl`, the result was inactive. In the case of `N#CC(O)c1ccccc1` (configuration not stated), the result was inactive.

In another assay the target is Estrogen receptor (Homo sapiens) (UniProt P03372). The assay can be described thus: qHTS assay to identify small molecule antagonists of the estrogen receptor alpha (ER-alpha) signaling pathway using the BG1 cell line in the presence of 0.1 nM 17-beta-estradiol (AID 1259244). Further: nearly all actives have a fitted effect of over 50% in size. Further: potency means the concentration at half of the fitted maximal effect. The note with it: VM7Luc4E2 (BG1) ERE-luciferase, antagonist mode, 0.1 nM E2, 22 h; series mostly up to 92.4 µM. A digest of the protocol:
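Estradiol at 0.1 nM (final) stimulates the endogenous ER-alpha of VM7Luc4E2 cells carrying an ERE-driven luciferase; compounds are co-incubated 22 h at 37C and luciferase output quantified by luminescence.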
Regarding `N#CC(CCc1ccc(Cl)cc1)(Cn1cncn1)c1ccccc1` (configuration not stated), the Potency was 27.3 µM (active).

For the compound `C=CCC1=C(C)[C@@H](OC(=O)[C@@H]2[C@@H](C=C(C)C)C2(C)C)CC1=O`, the Potency is 24.3 µM (active). For `COc1cccc2c1cc([N+](=O)[O-])c1c(C(=O)O)cc3c(c12)OCO3`, the Potency is 6.86 µM (active). The same measure, in the same setting: next, `O=[N+]([O-])c1cc(Cl)c(Cl)c(Cl)c1`: “inactive”.
